The supplement of paper PMC8728848
The sample as a whole holds a higher share of the strongest signals than the screen did.

Columns and labels:
Assay in all cases: glycan array binding signal (z-score within array); higher = stronger binding
Settings in all cases: glycan notation: IUPAC condensed, linker removed
[1] = target: Fuc(a1-2)Gal(b1-3)[Fuc(a1-4)]GlcNAc
Method in brief: (§1)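 From the Consortium for Functional Glycomics database, 3228 arrays were curated, keeping only those whose protein sequence was available. Binding is given as a within-array Z-score averaged across arrays sharing a protein sequence and across linkers. Negative Z-scores can be read as non-binding.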

[2] = target: Fuc(a1-2)Gal(b1-3)[Fuc(a1-4)]GlcNAc(b1-3)[Fuc(a1-3)[Gal(b1-4)]GlcNAc(b1-6)]Gal(b1-4)Glc
Method in brief: as §1

[3] = target: Fuc(a1-2)Gal(b1-4)Fuc(a1-3)]GlcNAc(b1-2)Man(a1-3)[Fuc(a1-2)Gal(b1-4)[Fuc(a1-3)]GlcNAc(b1-2)Man(a1-6)]Man(b1-4)GlcNAc(b1-4)GlcNAc
Method in brief: as §1

Fuc(a1-2)Gal(b1-4)GlcNAc = target: Fuc(a1-2)Gal(b1-4)GlcNAc
Method in brief: as §1

[4] = target: Fuc(a1-2)Gal(b1-4)GlcNAc(b1-6)GalNAc
Method in brief: as §1

[5] = target: Fuc(a1-2)Gal(b1-4)[Fuc(a1-3)]GlcNAc(b1-3)GalNAc
Method in brief: as §1

[6] = target: Fuc(a1-2)Gal6S(b1-3)GlcNAc6S
Method in brief: as §1

[7] = target: Fuc(a1-2)[Gal(a1-3)]Gal(b1-3)GlcNAc
Method in brief: as §1

[8] = target: Fuc(a1-2)[Gal(a1-3)]Gal(b1-4)[Fuc(a1-3)]Glc
Method in brief: as §1

[9] = target: Fuc(a1-2)[GalNAc(a1-3)]Gal(b1-3)GalNAc(b1-3)Gal(a1-4)Gal(b1-4)Glc
Method in brief: as §1

[10] = target: Fuc(a1-2)[GalNAc(a1-3)]Gal(b1-4)GlcNAc(b1-2)Man(a1-3)[Fuc(a1-2)[GalNAc(a1-3)]Gal(b1-4)GlcNAc(b1-2)Man(a1-6)]Man(b1-4)GlcNAc(b1-4)[Fuc(a1-6)]GlcNAc
Method in brief: as §1

[11] = target: Fuc(a1-2)[GalNAc(a1-3)]Gal(b1-4)GlcNAc(b1-3)Gal(b1-4)GlcNAc
Method in brief: as §1

[12] = target: Fuc(a1-2)[GalNAc(a1-3)]Gal(b1-4)[Fuc(a1-3)]GlcNAc(b1-3)GalNAc
Method in brief: as §1

[13] = target: Fuc(a1-3)[Gal(b1-4)]GlcNAc(b1-2)Man
Method in brief: as §1

[14] = target: Fuc(a1-3)[Gal(b1-4)]GlcNAc(b1-3)GalNAc
Method in brief: as §1

[15] = target: Fuc(a1-3)[Gal(b1-4)]GlcNAc(b1-6)GalNAc
Method in brief: as §1

[16] = target: Gal(a1-3)Gal(b1-3)[Fuc(a1-4)]GlcNAc(b1-2)Man(a1-3)[Gal(a1-3)Gal(b1-3)[Fuc(a1-4)]GlcNAc(b1-2)Man(a1-6)]Man(b1-4)GlcNAc(b1-4)GlcNAc
Method in brief: as §1

Gal(a1-4)GlcNAc = target: Gal(a1-4)GlcNAc
Method in brief: as §1

[17] = target: Gal(b1-3)[Neu5Ac(a2-6)]GlcNAc(b1-4)Gal(b1-4)Glc
Method in brief: as §1

Gal(b1-4)Glc6S = target: Gal(b1-4)Glc6S
Method in brief: as §1

[18] = target: Gal(b1-4)GlcNAc(b1-3)Gal(b1-3)GalNAc
Method in brief: as §1

[19] = target: Gal(b1-4)GlcNAc(b1-3)Gal(b1-3)GlcNAc
Method in brief: as §1

[20] = target: Gal(b1-4)GlcNAc(b1-3)Gal(b1-4)GlcNAc
Method in brief: as §1

[21] = target: Gal(b1-4)GlcNAc(b1-3)GalNAc
Method in brief: as §1

[22] = target: Gal(b1-4)GlcNAc(b1-3)[Fuc(a1-3)GlcNAc(b1-6)]Gal(b1-4)Glc
Method in brief: as §1

[23] = target: Gal(b1-4)GlcNAc(b1-3)[GlcNAc(b1-6)]Gal(b1-4)GlcNAc
Method in brief: as §1

Gal3S(b1-3)GlcNAc = target: Gal3S(b1-3)GlcNAc
Method in brief: as §1

[24] = target: Gal3S(b1-3)[Fuc(a1-4)]GlcNAc
Method in brief: as §1

Gal3S6S(b1-4)GlcNAc6S = target: Gal3S6S(b1-4)GlcNAc6S
Method in brief: as §1

Gal4S(b1-4)GlcNAc = target: Gal4S(b1-4)GlcNAc
Method in brief: as §1

Gal6S(b1-4)GlcNAc6S = target: Gal6S(b1-4)GlcNAc6S
Method in brief: as §1

[25] = target: GalNAc(b1-3)Gal(a1-4)Gal(b1-4)GlcNAc(b1-3)Gal(b1-4)Glc
Method in brief: as §1

GalNAc4S6S(b1-4)GlcNAc = target: GalNAc4S6S(b1-4)GlcNAc
Method in brief: as §1

Glc(b1-4)Glc = target: Glc(b1-4)Glc
Method in brief: as §1

GlcA(b1-6)Gal = target: GlcA(b1-6)Gal
Method in brief: as §1

[26] = target: GlcNAc(a1-4)Gal(b1-4)GalNAc
Method in brief: as §1

[27] = target: GlcNAc(b1-2)[GlcNAc(b1-6)]Man(a1-6)[GlcNAc(b1-2)Man(a1-3)]Man(b1-4)GlcNAc(b1-4)GlcNAc
Method in brief: as §1

[28] = target: GlcNAc(b1-2)[GlcNAc(b1-6)]Man(a1-6)[GlcNAc(b1-4)][GlcNAc(b1-2)Man(a1-3)]Man(b1-4)GlcNAc(b1-4)GlcNAc
Method in brief: as §1

[29] = target: GlcNAc(b1-4)GlcNAc(b1-4)GlcNAc(b1-4)GlcNAc(b1-4)GlcNAc(b1-4)GlcNAc
Method in brief: as §1

Kdn(a2-3)Gal(b1-3)GalNAc = target: Kdn(a2-3)Gal(b1-3)GalNAc
Method in brief: as §1

[30] = target: Man(a1-2)Man(a1-3)[Man(a1-6)]Man(a1-6)[Man(a1-2)Man(a1-3)]Man(b1-4)GlcNAc(b1-4)GlcNAc
Method in brief: as §1

[31] = target: Neu5Ac(a2-3)Gal(b1-3)GlcNAc6S
Method in brief: as §1

[32] = target: Neu5Ac(a2-3)Gal(b1-3)[GlcNAc(b1-6)]GalNAc
Method in brief: as §1

[33] = target: Neu5Ac(a2-3)Gal(b1-3)[Neu5Ac(a2-6)]GlcNAc(b1-3)[Fuc(a1-3)[Gal(b1-4)]GlcNAc(b1-6)]Gal(b1-4)Glc
Method in brief: as §1

Neu5Ac(a2-3)Gal(b1-4)Glc = target: Neu5Ac(a2-3)Gal(b1-4)Glc
Method in brief: as §1

[34] = target: Neu5Ac(a2-3)Gal(b1-4)GlcNAc(b1-2)Man
Method in brief: as §1

[35] = target: Neu5Ac(a2-3)Gal(b1-4)GlcNAc(b1-3)Gal(b1-4)GlcNAc(b1-2)Man(a1-3)[Neu5Ac(a2-3)Gal(b1-4)GlcNAc(b1-3)Gal(b1-4)GlcNAc(b1-2)Man(a1-6)]Man(b1-4)GlcNAc(b1-4)GlcNAc
Method in brief: as §1

[36] = target: Neu5Ac(a2-3)Gal(b1-4)GlcNAc(b1-3)Gal(b1-4)GlcNAc(b1-3)Gal(b1-4)GlcNAc(b1-2)Man(a1-3)[Neu5Ac(a2-3)Gal(b1-4)GlcNAc(b1-3)Gal(b1-4)GlcNAc(b1-3)Gal(b1-4)GlcNAc(b1-2)Man(a1-6)]GalNAc
Method in brief: as §1

[37] = target: Neu5Ac(a2-3)Gal(b1-4)GlcNAc(b1-3)[Neu5Ac(a2-3)Gal(b1-4)GlcNAc(b1-6)]GalNAc
Method in brief: as §1

[38] = target: Neu5Ac(a2-3)Gal(b1-4)[Fuc(a1-3)]GlcNAc(b1-2)Man
Method in brief: as §1

[39] = target: Neu5Ac(a2-6)Gal(b1-4)GlcNAc(b1-2)Man(a1-3)[GlcNAc(b1-2)Man(a1-6)]Man(b1-4)GlcNAc(b1-4)GlcNAc
Method in brief: as §1

[40] = target: Neu5Ac(a2-6)Gal(b1-4)GlcNAc(b1-2)Man(a1-3)[Neu5Ac(a2-3)Gal(b1-4)GlcNAc(b1-2)Man(a1-6)]Man(b1-4)GlcNAc(b1-4)GlcNAc
Method in brief: as §1

[41] = target: Neu5Ac(a2-6)Gal(b1-4)GlcNAc(b1-2)Man(a1-3)[Neu5Ac(a2-6)Gal(b1-4)GlcNAc(b1-2)Man(a1-6)]Man(b1-4)GlcNAc(b1-4)[Fuc(a1-6)]GlcNAc
Method in brief: as §1

[42] = target: Neu5Ac(a2-6)Gal(b1-4)GlcNAc6S
Method in brief: as §1

[43] = target: Neu5Ac(a2-6)GlcNAc(b1-4)GlcNAc(b1-4)GlcNAc
Method in brief: as §1

[44] = target: Neu5Ac(a2-8)Neu5Gc(a2-3)Gal(b1-4)GlcNAc
Method in brief: as §1

[45] = target: Neu5Ac9Ac(a2-3)Gal(b1-4)GlcNAc
Method in brief: as §1

[46] = target: Neu5Ac9Ac(a2-6)Gal(b1-4)GlcNAc
Method in brief: as §1

[47] = target: Neu5Gc(a2-3)Gal(b1-4)GlcNAc
Method in brief: as §1

B1: Epa2 (Candida glabrata) (protein)
chain: MGSSHHHHHHSSGLVPRGSHMASSKDPTSFPMGCSPQVLKTQPGLAVKLYSYGHPVPGCAYNTYQYPDFPRSGYKKERKLADITGVNGRIDIDLKPNDPCRVLSGNLPSNYNYQNTLTYTNFTMILYGYFQPKVTGYHTFNLEADDLLFMNLGAGNAFDCCRAESTLDNFGNYQSYSIWGTDKATADLTVFLVSGIYYPIRLFYVNRDNNAVLDFSFSTEFNKEIIHDFTSYFFSASDEEQCPGNI
[1]
  glycan array binding signal (z-score): 0.672
[2]
  glycan array binding signal (z-score): 0.365
[3]
  glycan array binding signal (z-score): 0.533
Fuc(a1-2)Gal(b1-4)GlcNAc
  glycan array binding signal (z-score): -0.046
[4]
  glycan array binding signal (z-score): 2.02
[5]
  glycan array binding signal (z-score): 4.06
[6]
  glycan array binding signal (z-score): 1.81
[7]
  glycan array binding signal (z-score): -0.553
[8]
  glycan array binding signal (z-score): -0.56
[9]
  glycan array binding signal (z-score): -0.252
[10]
  glycan array binding signal (z-score): -0.26
[11]
  glycan array binding signal (z-score): -0.172
[12]
  glycan array binding signal (z-score): 4.26
[13]
  glycan array binding signal (z-score): -1.15
[14]
  glycan array binding signal (z-score): 0.659
[15]
  glycan array binding signal (z-score): 2.23
[16]
  glycan array binding signal (z-score): -0.479
Gal(a1-4)GlcNAc
  glycan array binding signal (z-score): 2.5
[17]
  glycan array binding signal (z-score): 0.015
Gal(b1-4)Glc6S
  glycan array binding signal (z-score): -0.198
[18]
  glycan array binding signal (z-score): 0.503
[19]
  glycan array binding signal (z-score): -0.725
[20]
  glycan array binding signal (z-score): -0.158
[21]
  glycan array binding signal (z-score): -0.071
[22]
  glycan array binding signal (z-score): 0.111
[23]
  glycan array binding signal (z-score): -1.09
Gal3S(b1-3)GlcNAc
  glycan array binding signal (z-score): -0.16
[24]
  glycan array binding signal (z-score): 0.641
Gal3S6S(b1-4)GlcNAc6S
  glycan array binding signal (z-score): 2.14
Gal4S(b1-4)GlcNAc
  glycan array binding signal (z-score): -0.316
Gal6S(b1-4)GlcNAc6S
  glycan array binding signal (z-score): 2.81
[25]
  glycan array binding signal (z-score): 1.03
GalNAc4S6S(b1-4)GlcNAc
  glycan array binding signal (z-score): 0.176
Glc(b1-4)Glc
  glycan array binding signal (z-score): 0.058
GlcA(b1-6)Gal
  glycan array binding signal (z-score): 0.586
[26]
  glycan array binding signal (z-score): -0.65
[27]
  glycan array binding signal (z-score): -0.896
[28]
  glycan array binding signal (z-score): -0.884
[29]
  glycan array binding signal (z-score): -0.072
Kdn(a2-3)Gal(b1-3)GalNAc
  glycan array binding signal (z-score): 2.25
[30]
  glycan array binding signal (z-score): -1.18
[31]
  glycan array binding signal (z-score): 0.604
[32]
  glycan array binding signal (z-score): -0.044
[33]
  glycan array binding signal (z-score): 0.369
Neu5Ac(a2-3)Gal(b1-4)Glc
  glycan array binding signal (z-score): 0.776
[34]
  glycan array binding signal (z-score): 3.5
[35]
  glycan array binding signal (z-score): 0.377
[36]
  glycan array binding signal (z-score): 2.23
[37]
  glycan array binding signal (z-score): 3.03
[38]
  glycan array binding signal (z-score): -0.325
[39]
  glycan array binding signal (z-score): -0.681
[40]
  glycan array binding signal (z-score): -0.821
[41]
  glycan array binding signal (z-score): -0.149
[42]
  glycan array binding signal (z-score): -0.614
[43]
  glycan array binding signal (z-score): -0.626
[44]
  glycan array binding signal (z-score): -1.11
[45]
  glycan array binding signal (z-score): -0.074
[46]
  glycan array binding signal (z-score): -0.169
[47]
  glycan array binding signal (z-score): -0.248
